Source: PubChem (National Center for Advancing Translational Sciences (NCATS))
PI5P4K alpha inh: qHTS for Inhibitors of phosphatidylinositol 5-phosphate 4-kinase (PI5P4K); PI5P4Kalpha enzyme, ADP-Glo luminescence, 60 min; active compounds read low; max response, %; 330,000 tested, 1.2% active; AID 652105, 2013; active means max response of -50% or lower; inconclusive means between -30% and -50%; inactive means -30% or higher; further: value at the top dose of about 77 µM; on the % scale 0 is the no-effect control and ±100 the full control effect
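ADP-Glo luminescence end-point read after a 60 min room-temperature kinase reaction of PI5P4Kalpha plus substrate, initiated with ATP at 5 microM final. Buffer: 0.038 M HEPES pH 7.4, EGTA, 0.1% CHAPS, 5% DMSO.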
POLB inh: qHTS Assay for Inhibitors of DNA Polymerase Beta. P06746. Pol beta primer extension/strand displacement, fluorescence kinetic. Potency, µM (highest dose often 114 µM), for inactives: at the top dose activity change, negative = inhibition, hits mostly inhibitors. 340,000 tested, 1.3% active; further: potency means the concentration at half of the fitted maximal effect; on the % scale 0 is the no-effect control and ±100 the full control effect
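Reaction started by 50 nM substrate onto compound-treated Pol beta (10 nM, 15 min preincubation, room temperature); plates read at 0 min and 10 min. Normalized concentration-effect data fitted by four-parameter Hill equation.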
Pol eta inh: qHTS for Inhibitors of Polymerase Eta. DNA polymerase eta (Homo sapiens), Q9Y253. recombinant Pol eta, fluorescent DNA replication assay. Potency, µM (series often up to 114 µM), without a hit: at the top dose activity change, negative = inhibition, most hits filed as inhibitors. 390,000 tested, 1.2% active. AID 588591, 2011; further: potency means the concentration at half of the fitted maximal effect; on the % scale 0 is the no-effect control and ±100 the full control effect
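Fluorescent replication assay: 50 nM final substrate added after a 15 min room-temperature compound preincubation with 10 nM enzyme. Signal taken at 0 min and again at 10 min.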
POLK inh: qHTS for Inhibitors of Polymerase Kappa; 400,000 tested, 0.53% active; Potency, µM (series often up to 107 µM), inactives show at the highest dose activity, negative = inhibition, most hits filed as inhibitors; purified Pol kappa, fluorescent DNA synthesis assay, 10 min; AID 588579, 2011; DNA polymerase kappa (Homo sapiens), Q9UBT6; further: potency means the concentration at half of the fitted maximal effect; on the % scale 0 is the no-effect control and ±100 the full control effect
Target sequence (Q9UBT6 whole entry, looked up): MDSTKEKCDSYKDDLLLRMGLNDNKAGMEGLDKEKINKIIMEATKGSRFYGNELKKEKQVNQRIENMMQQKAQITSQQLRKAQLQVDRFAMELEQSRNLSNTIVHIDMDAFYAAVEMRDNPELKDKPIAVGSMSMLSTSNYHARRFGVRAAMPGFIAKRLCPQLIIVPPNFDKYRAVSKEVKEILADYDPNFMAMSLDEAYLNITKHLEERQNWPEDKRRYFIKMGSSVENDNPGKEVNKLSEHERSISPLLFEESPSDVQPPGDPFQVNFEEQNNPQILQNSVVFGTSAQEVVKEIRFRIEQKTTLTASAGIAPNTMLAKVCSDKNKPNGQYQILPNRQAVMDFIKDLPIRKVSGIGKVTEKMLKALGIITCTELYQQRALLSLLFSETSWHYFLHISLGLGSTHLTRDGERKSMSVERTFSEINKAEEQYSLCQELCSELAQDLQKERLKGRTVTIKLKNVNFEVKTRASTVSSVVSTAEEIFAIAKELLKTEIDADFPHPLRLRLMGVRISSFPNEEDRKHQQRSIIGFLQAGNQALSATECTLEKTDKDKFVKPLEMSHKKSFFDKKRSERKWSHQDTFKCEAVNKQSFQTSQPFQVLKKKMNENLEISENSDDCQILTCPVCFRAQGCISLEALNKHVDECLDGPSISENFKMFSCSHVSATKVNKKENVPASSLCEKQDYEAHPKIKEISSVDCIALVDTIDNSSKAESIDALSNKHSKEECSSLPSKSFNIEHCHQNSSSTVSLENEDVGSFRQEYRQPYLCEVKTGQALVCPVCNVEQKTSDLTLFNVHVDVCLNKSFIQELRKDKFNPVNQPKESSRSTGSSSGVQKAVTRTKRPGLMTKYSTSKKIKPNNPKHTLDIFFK
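10 nM Pol kappa was preincubated with compounds for 15 min at room temperature. Reaction started with 50 nM (final) substrate. Fluorescence read kinetically at 0 and 10 min.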
Pol iota inh: qHTS for Inhibitors of Polymerase Iota; Potency, µM (top dose mostly 115 µM), for the others: at the highest dose activity, negative = inhibition, actives largely listed as inhibitors; 390,000 tested, 1% active; AID 588590, 2011; Pol iota fluorescent replication assay, 10 min; further: potency means the concentration at half of the fitted maximal effect
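Pol iota at 10 nM preincubated 15 min with compounds at room temperature; reaction started with fluorescent substrate, 50 nM final. Fluorescence read kinetically at 0 and 10 min; buffer-only wells as negative control.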
WRN inhibitor: qHTS for Inhibitors of WRN Helicase; Bifunctional 3'-5' exonuclease/ATP-dependent helicase WRN (Homo sapiens), Q14191; WRN helicase unwinding, fluorescent forked duplex, kinetic; Potency, µM (titrated, usually from 114 µM), for the others: at the top dose activity change, negative = inhibition, actives largely listed as inhibitors; 360,000 tested, 0.46% active; AID 651768, 2012; further: potency means the concentration at half of the fitted maximal effect; on the % scale 0 is the no-effect control and ±100 the full control effect; nearly all actives have a fitted effect of over 55% in size
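Primary qHTS, 1536-well format. 20 nM WRN + compound, 15 min RT; start with 100 nM forked fluorophore/quencher duplex, 2 mM ATP (final); kinetic read ex 525/em 598 nm.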
Active calls of the source: *; ? = inconclusive; nt = not tested or not shown; [ ] = dose if it differs, or a comment. The list is not random: actives were taken first. Their share in the collection is about 2.8%. Unless noted, the call rests on the fitted dose curve; in most records, active means well fitted curve in the direction sought with a large enough effect; inconclusive means small, poorly fitted or top-dose-only effect, or another doubt; inactive means no such curve, though single readings can be large; an effect the other way counts as inactive or inconclusive.

SMILES	PI5P4K alpha inh	POLB inh	Pol eta inh	POLK inh	Pol iota inh	WRN inhibitor
Cn1c(=O)c(C(=O)COC(=O)c2cc(-c3ccco3)nc3ccccc23)c(N)n(CC2CC2)c1=O	nt	10µM*	nt	nt	nt	nt
O=C(Cc1ccccc1)NNC(=O)c1ccc(NC(=O)c2ccccc2)cc1	-11	20µM*	-15%	-13%	?	-11%
COc1ccc(-c2nc3scc(CCNS(=O)(=O)c4ccc(F)cc4C)n3n2)cc1	nt	-11%	-10%	-15%[60.1 µM]	2%	nt
O=C(NCc1ccco1)c1cccc2c1C(=O)c1ccc(N3CCC(Cc4ccccc4)CC3)cc1S2(=O)=O	-12	nt	-14%	-29%	-4%	-4%
COc1ccc(-c2nn[nH]n2)cc1OC	-20	0%	-6%	-5%	8%	-22%
Cc1c(CCC(=O)O)c(=O)oc2cc3occ(-c4ccc(Cl)cc4)c3cc12	?	?	22µM*	-7%	?	-21%[11.6 µM]
COc1ccc(NC(=O)Nc2ccc([N+](=O)[O-])cc2)cn1	-1	28µM*	?	-40%	?	?
COc1ccccc1NC(=O)c1ccc(NC(=O)COC(=O)c2cccnc2Cl)cc1	-1	nt	-14%	-14%	17%	4%
O=C(CN(c1ccccc1)S(=O)(=O)c1ccccc1)NCCSCc1ccco1	?	56µM*	?	79µM*	?	-12%[11.6 µM]
Cc1ccc(-n2c(-c3ccccc3)nsc2=NC#N)cc1	nt	nt	nt	-15%	89µM*	nt
O=C(CCC(=O)N1CCN(c2ccc(O)cc2)CC1)c1cccs1	-7	?	-21%	-12%	71µM*	-3%
COc1cc2c(cc1O)CCN[C@@]21CS[C@H]2c3c(OC(C)=O)c(C)c4c(c3C(COC1=O)N1C2C2c3c(cc(C)c(OC)c3O)CC([C@@H]1O)N2C)OCO4 (some centres undefined)	nt	nt	nt	-19%[19.4 µM]	nt	nt
O=S(=O)(C/C(=C/CO)S(=O)(=O)c1ccccc1)c1ccccc1	nt	10%	-20%	4%	22µM*	-28%
O=C(CSc1nnc(-c2ccccc2)o1)c1nnc(-c2ccccc2)o1	-53*	-24%	20µM*	-14%	-24%	-22%
COc1cccc(-c2ccc3ncnc(NCc4cnc(C)cn4)c3c2)c1	nt	nt	nt	2%[60.1 µM]	nt	nt
OC[C@@H]1O[C@H](O)[C@H](O)[C@@H](O)[C@@H]1O	nt	nt	nt	-3%[60.1 µM]	nt	nt
O=C(Cc1cnn(-c2ccccc2)c1)c1ccc(O)c(O)c1O	-24	?	?	2.5µM*	?	11µM*
COc1ccc(C(=O)OCC(=O)c2ccco2)cc1[N+](=O)[O-]	-59*	nt	?	nt	nt	-11%
CN(CC(=O)O)S(=O)(=O)c1cccs1	0	17%	3%	3%	89µM*	-4%[57.1 µM]
CO/N=C/NC(=O)c1ccc([N+](=O)[O-])c(CS(=O)(=O)c2ccc(Cl)cc2)c1	-50*	10%	-19%	-6%	-5%	?
c1ccc(Oc2nc(N3CCOCC3)nc(N3CCOCC3)n2)cc1	nt	89µM*	-11%	-3%	-29%	-1%
CC[C@@H]1[C@H]2CCCC(=O)N3CC[C@@H](C[C@@H]1OC(=O)Nc1ccc4c(c1)OCO4)[C@@H]23	nt	nt	nt	-27%	26%	nt
CCCOc1ccc(C(=O)N(Cc2ccco2)Cc2ccco2)cc1	nt	9%	?	-6%	-1%	nt
O=C(O)c1ccc2c(c1)C(=O)N(CCc1c[nH]c3ccccc13)C2=O	-69*	1%	2%	-12%	29%	-13%[57.1 µM]
COCCN(C(=O)COC(=O)/C=C/c1ccco1)c1c(N)n(Cc2ccccc2)c(=O)[nH]c1=O	-9	28µM*	?	-32%	?	1%[11.6 µM]
SMILES	PI5P4K alpha inh	POLB inh	Pol eta inh	POLK inh	Pol iota inh	WRN inhibitor
COc1ccc2c(COC(=O)c3ccc(C)c(S(=O)(=O)N4CCOCC4)c3)cc(=O)oc2c1	7	nt	14µM*	-8%	?	-22%
C#CCOCCOCCOCCNc1nc(N2CCN(C(=O)[C@H](CCCCN)n3cc([C@@H](N)C(C)CC)nn3)CC2)nc(N2CCN(C(=O)[C@H](Cc3cc4ccccc4[nH]3)n3cc([C@@H](N)CC(C)C)nn3)CC2)n1 (some centres undefined)	-57*	68%	-16%	-9%	4%	?
COc1ccc(/C=C2/CCC(CN3CCOCC3)C2=O)cc1 (centres undefined)	-10	nt	?	-14%	?	14µM*
Cc1ccc(-c2nc3ccccn3c2Nc2ccccc2C)s1	nt	2%	-22%	2%	14%	nt
COCCOc1cc(N2C(=O)CSCC2=O)c(Cl)cc1Cl	nt	13%	-3%	-2%	89µM*	-25%[57.1 µM]
NC1=NC(=O)/C(=C/c2cc(Br)c(O)c(Br)c2)S1	-89*	29%	-14%	-41%	?	-16%[11.6 µM]
Cc1ccc(CNC(=O)Cn2c(=O)cc(C)c3c(C)nn(-c4cccc(F)c4)c32)cc1	nt	70%	-7%	0%	5%	nt
Cc1ccc(-c2nnc(Nc3ccc(C(=O)N(C)C)cc3)c3ccccc23)cc1S(=O)(=O)N(C)C	nt	1%	-6%	6%	24%	nt
NS(=O)(=O)c1ccc(Oc2ccc(S(N)(=O)=O)cc2)cc1	0	-2%	-14%	-1%	6%	0%
Nc1ccn(CCCNC2CCN(Cc3ccccc3)CC2)c(=O)n1	-3	nt	-8%	nt	nt	-1%
CC(C)(C)c1ccc(C(=O)Nc2ccc(S(N)(=O)=O)cc2)cc1	3	26%	-4%	-8%	7%	-10%
CC(=O)Nc1ccc(NC(=O)CC2Sc3ccccc3NC2=O)cc1 (centres undefined)	nt	8%	-3%	8%	-2%	nt
Nc1nc(O)c(N=Nc2ccc(S(N)(=O)=O)cc2)c(=O)[nH]1	0	0%	-18%	-6%	151%	-6%
CCOc1ccccc1NC(=O)c1c(NC(=O)Cc2ccc(OC)cc2)sc2c1CCC2	nt	-9%	-25%	-7%	15%	nt
NC(=O)NS(=O)(=O)c1ccc(N)cc1	nt	nt	nt	9%[19.4 µM]	nt	nt
NS(=O)(=O)c1ccc(N=Nc2ccc(O)c3ncccc23)cc1	-79*	-25%	?	4%	-12%	-3%
O=C(NCCO)Nc1ccc2nsnc2c1	-3	24%	5%	-8%	5%	7%
Cc1ccccc1NC(=O)COC(=O)c1ccc(S(C)(=O)=O)c([N+](=O)[O-])c1	6	?	89µM*	-4%	?	-9%[11.6 µM]
C(=C\c1ccnc2ccccc12)/c1ccc(-[n+]2cc[n+](-c3ccc(/C=C/c4ccnc5ccccc45)cc3)cc2)cc1	nt	nt	nt	-11%	7%	nt
O=S(c1cc(Cl)cc(Cl)c1O)c1cc(Cl)cc(Cl)c1O	-51*	nt	nt	-3%[19.4 µM]	nt	-13%
CC1(C(=O)Nc2ccc3c(c2)OCCO3)CN(S(C)(=O)=O)CC(=O)N1CCCN1CCOCC1 (centres undefined)	0	nt	nt	nt	nt	1%
O=C(NC1CCC1)C1CCC(=O)N(Cc2ccc(Cl)cc2)C1 (centres undefined)	3	nt	-13%	nt	nt	16%
